Data published in PubChem BioAssay (EPA / NIEHS).
The source made the active and inactive calls. Rule for the calls: active = hit-call score of the fitted dose curve at least 0.9, where 1 is the maximum; inactive = score below 0.9.

Legend:
Conditions in all cases: mRNA level, 48 h; actives raise or lower the signal
[1] = read-out: DNA damage-inducible transcript 3 (DDIT3), DDIT3 (gene 1649); test: LTEA_HepaRG_DDIT3: Life Technologies and Expression Analysis (LTEA) Assay for DNA damage-inducible transcript 3 (DDIT3) using HepaRG (AID 2283488)
In short: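 Cells are human HepaRG liver cells treated for 48 h with eight half-log concentrations up to 100 uM in 0.5% DMSO. Transcript levels come from qRT-PCR normalized to three housekeeping genes, with activity fitted in both directions relative to vehicle.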

[2] = read-out: Pro-epidermal growth factor (Homo sapiens) (UniProt P01133); test: LTEA_HepaRG_EGF: Life Technologies and Expression Analysis (LTEA) Assay for Epidermal growth factor (EGF) using HepaRG (AID 2283489)
In short: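 HepaRG, 48 h dosing, 100 uM top, half-log x8, 0.5% DMSO. Readout: TaqMan qRT-PCR (Fluidigm array), housekeeping-normalized. Gain or loss of signal fit vs DMSO.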

[3] = read-out: Early growth response protein 1 (EGR1) transcription factor, EGR1 (gene 1958); test: LTEA_HepaRG_EGR1: Life Technologies and Expression Analysis (LTEA) Assay for Early growth response protein 1 (EGR1) transcription factor using HepaRG (AID 2283490)
In short: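 EGR1 expression change in human HepaRG after 48 h chemical exposure, assessed by housekeeping-normalized qRT-PCR; concentration-response up to 100 uM, fitted in both directions against DMSO controls.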

[4] = read-out: Ezrin (EZR), EZR (gene 7430); test: LTEA_HepaRG_EZR: Life Technologies and Expression Analysis (LTEA) Assay for Ezrin (EZR) using HepaRG (AID 2283491)
In short: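 HepaRG, 48 h chemical exposure, 8-pt half-log series from 100 uM, 0.5% DMSO vehicle, duplicates. Read-out: EZR mRNA by TaqMan qRT-PCR (Fluidigm array), housekeeping-normalized; bidirectional curve fit vs DMSO baseline.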

[5] = read-out: Fatty Acid-Binding Protein 1 (FABP1), FABP1 (gene 2168); test: LTEA_HepaRG_FABP1: Life Technologies and Expression Analysis (LTEA) Assay for Fatty Acid-Binding Protein 1 (FABP1) using HepaRG (AID 2283494)
In short: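 Values reflect bidirectional concentration-response fitting of FABP1 mRNA change against 0.5% DMSO controls. Human HepaRG cultures received eight half-log doses (top 100 uM) for 48 h; expression quantified by TaqMan qRT-PCR with housekeeping-gene normalization.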

[6] = read-out: Cytochrome P450 4A22 (Homo sapiens) (UniProt Q5TCH4); test: LTEA_HepaRG_CYP4A22: Life Technologies and Expression Analysis (LTEA) Assay for Cytochrome P450 4A22 (CYP4A22) using HepaRG (AID 2283495)
In short: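 Readout is CYP4A22 transcript induction or loss, quantified by qRT-PCR and normalized to ACTB, GAPDH and POLR2A. Human HepaRG cells receive test chemicals for 48 h at eight half-log concentrations from 100 uM in 0.5% DMSO.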

[7] = read-out: Cytochrome P450 7A1 (Homo sapiens) (UniProt P22680); test: LTEA_HepaRG_CYP7A1: Life Technologies and Expression Analysis (LTEA) Assay for Cytochrome P450 7A1 (CYP7A1) using HepaRG (AID 2283496)
In short: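 HepaRG, 48 h exposure, 8-pt half-log series from 100 uM, 0.5% DMSO vehicle, duplicates. Readout: TaqMan qRT-PCR mRNA vs three housekeeping genes; bidirectional curve fit against DMSO baseline.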

[8] = read-out: Glutathione S-Transferase (GSTA2), GSTA2 (gene 2939); test: LTEA_HepaRG_GSTA2: Life Technologies and Expression Analysis (LTEA) Assay for Glutathione S-Transferase (GSTA2) using HepaRG (AID 2283497)
In short: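 Oxidative-stress marker GSTA2 is quantified by TaqMan qRT-PCR in HepaRG cultures treated 48 h across an eight-point range to 100 uM. Expression is normalized to endogenous controls and compared with 0.5% DMSO vehicle.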

[9] = read-out: Glutamate-cysteine ligase catalytic (GCLC), GCLC (gene 2729); test: LTEA_HepaRG_GCLC: Life Technologies and Expression Analysis (LTEA) Assay for Glutamate-cysteine ligase catalytic (GCLC) using HepaRG (AID 2283498)
In short: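 Oxidative-stress marker GCLC is measured as mRNA change in human HepaRG liver cells after 48 h chemical treatment in 0.5% DMSO, eight concentrations from 100 uM. Activity is fitted bidirectionally against vehicle.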

[10] = read-out: growth arrest and DNA damage 45 (GADD45G), GADD45G (gene 10912); test: LTEA_HepaRG_GADD45G: Life Technologies and Expression Analysis (LTEA) Assay for growth arrest and DNA damage 45 (GADD45G) using HepaRG (AID 2283499)
In short: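 Gain or loss of GADD45G mRNA, quantified by TaqMan qRT-PCR against three housekeeping genes, is fitted in both directions relative to 0.5% DMSO. Human HepaRG cultures receive test chemical for 48 h at up to 100 uM.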

[11] = read-out: Glutamate-cysteine ligase regulatory (GCLM), GCLM (gene 2730); test: LTEA_HepaRG_GCLM: Life Technologies and Expression Analysis (LTEA) Assay for Glutamate-cysteine ligase regulatory (GCLM) using HepaRG (AID 2283500)
In short: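 Endpoint is GCLM transcript level by qRT-PCR, normalized to three housekeeping genes, after 48 h chemical exposure of human HepaRG cells (0.5% DMSO vehicle, top 100 uM, half-log dilutions). Fitting was bidirectional relative to DMSO.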

[12] = read-out: Glutathione S-transferase M3 (GSTM3), GSTM3 (gene 2947); test: LTEA_HepaRG_GSTM3: Life Technologies and Expression Analysis (LTEA) Assay for Glutathione S-transferase M3 (GSTM3) using HepaRG (AID 2283501)
In short: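 HepaRG, plated 48 h, then serum-free induction medium; test chemical 48 h, duplicate; 100 uM top, half-log x8, 0.5% DMSO. Read-out: GSTM3 mRNA (TaqMan qRT-PCR, Fluidigm array). Bidirectional fit vs DMSO.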

[13] = read-out: Heat shock 70 kDa protein 1 (HSPA1A), gene 3303; test: LTEA_HepaRG_HSPA1A: Life Technologies and Expression Analysis (LTEA) Assay for Heat shock 70 kDa protein 1 (HSPA1A) using HepaRG (AID 2283502)
In short: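 Cells were plated and cultured for 48 h, then switched to serum-free induction medium. Chemicals were added at eight half-log concentrations up to 100 uM for 48 h. RNA was then isolated and HSPA1A measured by qRT-PCR with bidirectional curve fitting against DMSO.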

[14] = read-out: Hypoxia-inducible factor 1-alpha (Homo sapiens) (UniProt Q16665); test: LTEA_HepaRG_HIF1A: Life Technologies and Expression Analysis (LTEA) Assay for Hypoxia-inducible factor 1 (HIF1A) Trancription factor using HepaRG (AID 2283503)
In short: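 HIF1A transcript level read by qRT-PCR (ACTB, GAPDH, POLR2A normalization) after 48 h chemical exposure of HepaRG cultures. Eight half-log concentrations, top 100 uM, 0.5% DMSO vehicle, duplicates; bidirectional curve fit against DMSO baseline.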

[15] = read-out: 3-Hydroxy-3-Methylglutaryl-CoA Synthase 2 (HMGCS2), HMGCS2 (gene 3158); test: LTEA_HepaRG_HMGCS2: Life Technologies and Expression Analysis (LTEA) Assay for 3-Hydroxy-3-Methylglutaryl-CoA Synthase 2 (HMGCS2) using HepaRG (AID 2283504)
In short: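 HepaRG, plated 48 h then switched to serum-free induction media; cmpd 8-pt, max 100 uM, 1/2-log, 0.5% DMSO, n=2, 48 h. HMGCS2 mRNA by Fluidigm TaqMan qRT-PCR, ACTB/GAPDH/POLR2A norm; bidirectional fit vs DMSO.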

HGF (gene 3082) = test: LTEA_HepaRG_HGF: Life Technologies and Expression Analysis (LTEA) Assay for Hepatocyte Growth Facto (HGF) using HepaRG (AID 2283505)
In short: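 Read-out is HGF transcript level by qRT-PCR, normalized to three housekeeping genes, fitted bidirectionally against 0.5% DMSO vehicle. Human HepaRG cells received test chemicals for 48 h at up to 100 uM.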

[16] = read-out: Insulin Like Growth Factor 1 (IGF1), IGF1 (gene 3479); test: LTEA_HepaRG_IGF1: Life Technologies and Expression Analysis (LTEA) Assay for Insulin Like Growth Factor 1 (IGF1) using HepaRG (AID 2283506)
In short: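 Cells are thawed, plated and cultured 48 h, then exposed in duplicate to chemical (highest 100 uM, half-log steps, 0.5% DMSO) for another 48 h. Total RNA is analysed by Fluidigm qRT-PCR for IGF1 expression relative to vehicle.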

[17] = read-out: Intercellular Adhesion Molecule 1 (ICAM1), ICAM1 (gene 3383); test: LTEA_HepaRG_ICAM1: Life Technologies and Expression Analysis (LTEA) Assay for Intercellular Adhesion Molecule 1 (ICAM1) using HepaRG (AID 2283507)
In short: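 Readout is qRT-PCR mRNA level, normalized to three housekeeping genes and fitted bidirectionally against 0.5% DMSO vehicle. Human HepaRG cultures received compound for 48 h, top concentration 100 uM with half-log dilutions.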

[18] = read-out: Cytochrome P450 3A7 (Homo sapiens) (UniProt P24462); test: LTEA_HepaRG_CYP3A7: Life Technologies and Expression Analysis (LTEA) Assay for CYP3A7 using HepaRG (AID 2283492)
In short: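 Human HepaRG liver cells, 48 h post-plating, switched to serum-free induction medium and exposed in duplicate for 48 h. Dosing: 100 uM top, half-log dilutions, 8 points, 0.5% DMSO vehicle. Read-out: CYP3A7 mRNA, gain or loss fitted against DMSO baseline.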

Measured: AC50

Chain of Hypoxia-inducible factor 1-alpha (Homo sapiens) (Q16665 whole entry, looked up): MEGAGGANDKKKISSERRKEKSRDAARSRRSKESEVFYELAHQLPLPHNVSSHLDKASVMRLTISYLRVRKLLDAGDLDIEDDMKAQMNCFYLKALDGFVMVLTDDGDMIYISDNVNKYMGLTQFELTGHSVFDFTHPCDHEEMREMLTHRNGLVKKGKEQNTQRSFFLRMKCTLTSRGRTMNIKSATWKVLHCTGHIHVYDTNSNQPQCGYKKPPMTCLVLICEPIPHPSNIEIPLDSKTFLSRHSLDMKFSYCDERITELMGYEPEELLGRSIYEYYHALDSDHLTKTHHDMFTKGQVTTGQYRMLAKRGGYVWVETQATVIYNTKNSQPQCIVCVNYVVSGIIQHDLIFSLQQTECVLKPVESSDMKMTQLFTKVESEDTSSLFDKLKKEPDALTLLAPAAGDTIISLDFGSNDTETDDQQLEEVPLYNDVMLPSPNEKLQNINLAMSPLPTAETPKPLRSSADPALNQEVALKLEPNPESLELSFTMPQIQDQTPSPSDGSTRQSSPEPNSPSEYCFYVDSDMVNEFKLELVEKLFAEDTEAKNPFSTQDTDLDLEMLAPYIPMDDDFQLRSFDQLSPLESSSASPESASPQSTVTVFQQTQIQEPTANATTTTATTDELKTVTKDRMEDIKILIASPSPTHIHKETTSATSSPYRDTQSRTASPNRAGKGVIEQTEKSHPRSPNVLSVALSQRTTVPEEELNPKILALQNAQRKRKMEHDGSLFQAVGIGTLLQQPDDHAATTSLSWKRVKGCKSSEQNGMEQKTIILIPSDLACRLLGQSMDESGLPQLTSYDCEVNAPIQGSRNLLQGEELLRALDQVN
Chain of Cytochrome P450 3A7 (Homo sapiens) (P24462 whole entry, looked up): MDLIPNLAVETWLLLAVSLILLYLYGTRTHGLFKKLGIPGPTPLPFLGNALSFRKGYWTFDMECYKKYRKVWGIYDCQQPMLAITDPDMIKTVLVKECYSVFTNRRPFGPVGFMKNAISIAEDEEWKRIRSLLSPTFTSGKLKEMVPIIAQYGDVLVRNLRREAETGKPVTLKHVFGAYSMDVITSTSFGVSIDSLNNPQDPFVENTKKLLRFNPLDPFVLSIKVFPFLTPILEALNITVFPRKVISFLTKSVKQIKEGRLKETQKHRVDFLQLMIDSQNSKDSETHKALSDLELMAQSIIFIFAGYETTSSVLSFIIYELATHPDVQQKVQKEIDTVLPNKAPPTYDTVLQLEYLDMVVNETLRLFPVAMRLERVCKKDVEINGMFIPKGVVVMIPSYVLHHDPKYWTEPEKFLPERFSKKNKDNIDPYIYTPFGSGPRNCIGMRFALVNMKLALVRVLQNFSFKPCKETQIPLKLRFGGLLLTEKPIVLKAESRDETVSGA

Cc1c(C)c2c(c(C)c1O)CCC(C)(COc1ccc(CC3SC(=O)NC3=O)cc1)O2 (stereo not given)
active: [3] 88.3 µM | [6] 25.8 µM | [7] 92.7 µM | [8] 23.2 µM | [9] 93.6 µM | [10] 19.1 µM | [13] 50 µM | [14] 66.8 µM | [16] 68.5 µM
inactive: [1] | [2] | [4] | [5] | [11] | [12] | [15] | HGF (gene 3082) | [17]

O=[Si]=O
not listed: [2] | [6] | [7] | [15]
inactive: all other assays above

COC(=O)[C@H]1[C@H]2C[C@@H]3c4[nH]c5cc(OC)ccc5c4CCN3C[C@H]2C[C@@H](OC(=O)c2cc(OC)c(OC)c(OC)c2)[C@@H]1OC
active: [1] 55.1 µM | [2] 42.2 µM | [3] 64.2 µM | [4] 8.38 µM | [8] 60.1 µM | [10] 24.6 µM | [12] 42.2 µM | [13] 42.2 µM | [16] 54.4 µM | [17] 28.7 µM
inactive: [9] | [11] | HGF (gene 3082)

CCCCCCCCCCCCCCOS(=O)(=O)O
active: [16] 24.6 µM
not listed: [7]
inactive: all other assays above

N[C@@H](Cc1c[nH]c2ccccc12)C(=O)O
not listed: [7] | [15]
inactive: all other assays above

Oc1ccccc1O
not listed: [7] | [14]
inactive: all other assays above

CN(C)C(=O)NC1(c2ccccc2)CCN(CCC[C@]2(c3ccc(Cl)c(Cl)c3)CCCN(C(=O)c3ccccc3)C2)CC1
inactive: [2] | [12] | [14] | [15]
active: [1] 18.1 µM | [3] 23.1 µM | [4] 23.4 µM | [5] 20.5 µM | [6] 23.7 µM | [8] 20.3 µM | [9] 21.9 µM | [10] 20.4 µM | [11] 12.5 µM | [13] 20.5 µM | HGF (gene 3082) 22.5 µM | [16] 16.4 µM | [17] 20.1 µM
